Source: PubChem
PI5P4Ka inh: qHTS for Inhibitors of phosphatidylinositol 5-phosphate 4-kinase (PI5P4K). Phosphatidylinositol 5-phosphate 4-kinase type-2 alpha (Homo sapiens), P48426. PI5P4Kalpha enzyme, ADP-Glo luminescence, 60 min; hits give low values. max response, %. 1.2% of 330,000 active. AID 652105, 2013; active = max response of -50% or lower; inconclusive = between -30% and -50%; inactive = -30% or higher; also: value at the top dose of about 77 µM
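Controls without substrate or without enzyme flank wells where PI5P4Kalpha converts substrate using 5 microM ATP (final). Incubation lasts 60 minutes at room temperature; ADP formed is read by ADP-Glo luminescence.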
G9a block: qHTS Assay for Inhibitors of Histone Lysine Methyltransferase G9a. G9a H3K9 monomethylation, AlphaScreen, 2 h. Potency, µM (titrated, usually from 102 µM), actives largely listed as inhibitors. 8.8% of 350,000 active. AID 504332, 2011; also: nearly all actives have a fitted effect of over 75% in size
Target sequence (Q96KQ7 913-1193 limits assumed): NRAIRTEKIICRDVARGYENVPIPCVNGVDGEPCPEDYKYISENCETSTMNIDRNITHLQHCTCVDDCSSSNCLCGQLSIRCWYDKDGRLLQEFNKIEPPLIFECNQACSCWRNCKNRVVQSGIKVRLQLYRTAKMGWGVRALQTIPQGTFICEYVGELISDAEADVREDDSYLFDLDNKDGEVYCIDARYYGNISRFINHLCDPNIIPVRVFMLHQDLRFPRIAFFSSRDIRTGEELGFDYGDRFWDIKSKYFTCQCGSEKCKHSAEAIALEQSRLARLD
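G9a (20 nM) was preincubated 15 min with compound, then reacted 2 h at room temperature with 500 nM biotin-H3K9 peptide and 20 µM SAM. Monomethyl-H3K9 detected by AlphaScreen using anti-H3K9me1 antibody.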
HP1b chromo inh: HTS for Inhibitors of HP1-beta Chromodomain Interactions with Methylated Histone Tails; Potency, µM (titrated, usually from 114 µM), usual class: inhibitors; Chromobox protein homolog 1 (Homo sapiens), P83916; AlphaScreen HP1-beta / biotin-H3K9me3 peptide binding; 0.56% of 390,000 active; also: nearly all actives have a fitted effect of over 70% in size
Target sequence (P83916 whole entry, looked up): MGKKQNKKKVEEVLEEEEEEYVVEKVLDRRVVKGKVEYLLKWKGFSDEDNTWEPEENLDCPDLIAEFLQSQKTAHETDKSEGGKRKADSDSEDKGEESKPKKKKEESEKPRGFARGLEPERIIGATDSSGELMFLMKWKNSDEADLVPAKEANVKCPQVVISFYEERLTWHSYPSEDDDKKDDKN
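Compound inhibition of the preformed complex between 50 nM HP1-beta and 50 nM biotinylated H3K9me3 peptide was read by AlphaScreen. Buffer was PBS pH 7.4 with 0.01% Tween-20. Incubations ran 30 min at room temperature, with 10 ug/mL donor/acceptor beads.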
JMJD2A Tudor: qHTS Assay for Inhibitors of JMJD2A-Tudor Domain; Lysine-specific demethylase 4A (Homo sapiens), O75164; AlphaScreen JMJD2A-Tudor / H3K4me3 peptide binding; Potency, µM (top dose mostly 114 µM), usual class: inhibitors; 4.4% of 390,000 active; also: nearly all actives have a fitted effect of over 50% in size
PLK1 PBD block: qHTS for Inhibitors of PLK1-PDB (polo-like kinase 1 - polo-box domain): Primary Screen; Plk1 PBD binding of FITC phosphopeptide, fluorescence polarization; Potency, µM, most hits filed as inhibitors; 2.8% of 360,000 active; also: series mostly up to about 57 µM; nearly all actives have a fitted effect of over 65% in size
BAZ2B inh: qHTS Assay for Inhibitors of BAZ2B; Bromodomain adjacent to zinc finger domain protein 2B (Homo sapiens), Q9UIF8; AlphaScreen BAZ2B-H3K14Ac peptide displacement; Potency, µM (highest dose often 114 µM), most hits filed as inhibitors; 4.4% of 360,000 active; also: nearly all actives have a fitted effect of over 60% in size
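Protein-peptide AlphaScreen: BAZ2B 50 nM, b-H3K14Ac 50 nM, 1x PBS pH 7.4 + 0.01% Tween-20. Preincubation 30 min RT; cpd 30 min RT (top 110 uM); beads 20 min RT, light-protected.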
Numbers stand for hits; – = inactive; ? = inconclusive; · = not tested or not shown; [ ] = dose if it differs, or a comment. Most compounds without a hit are left out; they make up all but 12% or so of the library. Unless noted, calls follow the shape of the dose curve; as a rule, active = well fitted curve in the direction sought with a large enough effect; inconclusive = small, poorly fitted or top-dose-only effect, or another doubt; inactive = no such curve, though single readings can be large; an effect the other way counts as inactive or inconclusive.

SMILES	PI5P4Ka inh	G9a block	HP1b chromo inh	JMJD2A Tudor	PLK1 PBD block	BAZ2B inh
CCS(=O)(=O)c1ccc2c(c1)N(S(=O)(=O)c1ccc(OC)cc1)CC(C(=O)O)O2 (configuration not stated)	–	–	–	–	–	–
CCc1nnc(SCc2cc(C)ccc2C)c2cc3sc(C)cc3n12	·	10µM	–	–	·	–
CC1CC(C)CN(Cc2nc(N)nc(Nc3ccccc3)n2)C1 (configuration not stated)	–	·	–	?	–	?
COC(=O)c1cc(C#N)c(N(C)Cc2ccccc2)nc1C	–	–[12.7 µM]	–	–	–	–
CCN(Cc1ccccc1)C(=O)C1CCN(CC2CC=CCC2)CC1 (configuration not stated)	–	7.9µM	?	3.2µM	–	?
Cc1cccc(C)c1NC(=O)CSc1nnc(NC(=O)c2ccccc2C(=O)O)s1	–	50µM	–	–	–	–
CCOC(=O)C1CCCN(C(=O)c2ccc3c(c2)OCCO3)C1 (configuration not stated)	–	–	–	–	–	–
Cc1cc(Cl)c(OCCn2ccnc2)c(Br)c1	–	·	?	18µM	–	?
CC(C)c1ccc(S(=O)(=O)c2nnn3c2nc(N2CCN(C)CC2)c2sccc23)cc1	·	–	–	–	·	–
O=C(NCC1CCCO1)c1cc(S(=O)(=O)N2CCCCC2)ccc1Cl (configuration not stated)	–	–[12.7 µM]	–	–	–	56µM
COc1ccc(C2=Nc3ccccc3N(C(=O)c3ccc4c(c3)OCO4)C2C(=O)Nc2c(C)cccc2C)cc1 (configuration not stated)	–	·	·	·	–	·
CC(C)(C)Cc1nnc(NC(=O)c2ccco2)s1	–	–	–	–	–	–
O=C(COC(=O)c1ccccc1)NCC1CCCO1 (configuration not stated)	–	–[12.7 µM]	–	–	–	–
CCCS(=O)(=O)N1CCN(Cc2c[nH]c3ccccc23)CC1	–	25.1µM	?	22.4µM	–	50.1µM
CCOc1ccc(N(C)S(=O)(=O)c2c(C(=O)N3CCC(C)CC3)c(C)n(C)c2C)cc1	·	–	–	–	·	–
O=C(Nc1nc2ccccc2n1CCN1CCCC1)C1CCCCC1	–	–[12.7 µM]	–	–	–	50.1µM
O=C(NC(=S)NNC(=O)c1ccccc1F)c1cccnc1	–	8.9µM	–	16µM	?	–
CC1(C(=O)NS(=O)(=O)c2cccs2)CCN1C(=O)Cc1ccc(Cl)cc1Cl (configuration not stated)	–	·	·	·	–	·
CN(C)c1ccc(-c2csc(C(O)c3ccc(F)c(F)c3)n2)cc1 (configuration not stated)	–	·	·	·	–	·
COc1cc(C2C3=C(CC(C)(C)CC3=O)OC(N)=C2[N+](=O)[O-])ccc1O (configuration not stated)	–	50µM	–	–	–	–
O=C(OCC#CCSc1nnc(-c2cccc3ccccc23)o1)c1ccc(OC(F)F)cc1	·	·	·	–	·	·
O=C(O)C12CC3CC(C1)CC(n1ncc(NCc4ccco4)c(Cl)c1=O)(C3)C2	–	79µM	–	–	–	–
COc1ccccc1N1CCN(CC(O)COc2c(OC)cccc2OC)CC1 (configuration not stated)	–	14µM	–	–	–	–
O=C(NCc1cccs1)c1ccc2c(=O)n3nc(Nc4ccccc4)sc3nc2c1	·	–	–	?	·	–
CCc1ccc(OCCCC(=O)NCc2ccccc2)cc1	–	–	?	–	27µM	–
SMILES	PI5P4Ka inh	G9a block	HP1b chromo inh	JMJD2A Tudor	PLK1 PBD block	BAZ2B inh
COc1ccc(OC)c(C2C(C(C)=O)=C(O)C(=O)N2CCc2ccc(OC)c(OC)c2)c1 (configuration not stated)	–	?	–	–	–	–
COc1ccc2c(C#CCCO)c(-c3ccc(S(C)(=O)=O)cc3)sc2c1	–	·	–	?	27µM	·
COc1ccc(OC)c(CNc2sc3c(c2C(=O)Nc2cc(OC)ccc2OC)CCCC3)c1	·	11µM	–	?	·	22µM
CCc1cc2c(nc1CC)CCN(CC/C(C)=N/O[C@@H](C)c1cc(-c3c(C)cc(C)cc3C)no1)C2	·	35µM	·	·	·	?
Cc1cc(OCCn2cc(C(=O)c3cccs3)c3ccccc32)ccc1Cl	·	–	–	–	·	–
Nc1ccc(S(=O)(=O)NC2=NCCCCC2)cc1N	–	?	–	–	–	·
O=C(O)c1cc(-c2ccc(-c3ccc(F)cc3)o2)nc2ccccc12	?	–	–	–	15µM	?
CC(=O)c1ccc(N2CCN(C(=O)C3CCCN(c4ncnc5c4nc4n5CCCCC4)C3)CC2)cc1 (configuration not stated)	–	·	–	–	–	?
CC1CCN(C(=O)c2ccc3c(c2NCCO)C(=O)c2ccccc2C3=O)CC1	–	?	?	44.7µM	–	31.6µM
O=C(NCCS(=O)(=O)N1CCN(Cc2ccccc2)CC1)c1ccc(F)cc1	–	–[0.501 µM]	–	–	–	–
CC(C)(C)C(=O)N1CCN(c2ccc([N+](=O)[O-])cc2Cl)CC1	–	·	–	–	–	·
COc1ccc(C(=O)N2CCC(C(=O)N3CCN(c4ccccc4)CC3)CC2)cc1	–	·	–	–	–	·
CC(=O)c1ccc(N2CCN(C(=O)c3cc(-c4ccc5c(c4)OCO5)nc4ccccc34)CC2)cc1	–	–[12.7 µM]	–	–	–	–
O=C(Cc1cccc(NC(=O)C2CCN(C(=O)C3CC3)CC2)c1)Nc1cccc(C(=O)N2CCCCC2)c1	–	·	–	–	–	·
COc1cccc(OCC(O)CNC(=O)c2oc3ccc(C)cc3c2C)c1 (configuration not stated)	–	–	–	–	–	–
O=C(Nc1ccc2oc(-c3ccncc3)nc2c1)c1cccs1	–	–[12.7 µM]	–	–	–	56.2µM
CCc1ccc(CN(C(=O)Nc2cccc(Cl)c2)c2ccccn2)cc1	·	–	–	–	·	–
O=C1N/C(=N/O)S/C1=C/c1cccnc1	-55	·	–	–	24µM	?
CCOC(=O)c1cc(S(=O)(=O)N2CCN(c3ccc(OC)cc3)CC2)[nH]n1	·	?	–	–	·	–
COC(=O)c1[nH]c2ccc(C)cc2c1NC(=O)Nc1ccccc1OC	–	39.8µM	–	–	–	–
Cc1ccc2nc(C)c(CN3CCN(c4ccc([N+](=O)[O-])cc4Cl)CC3)n2c1	·	50µM	·	·	·	40µM
Cc1ccc(-n2nnc(-c3nsc(NC(=O)c4ccccc4C)n3)c2C)cc1Cl	·	–	–	–	·	–
